Assay outcomes (PubChem)
GSH bead fluor = GSH bead compound fluorescence profile; GSH beads flow cytometry, compound fluorescence 488/530 nm; hits give high values; fluorescence (KMESF) at 10 µM; actives 0.25% (n = 190,000); in the data active = fluorescence above about 89;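 also: glutathione beads carrying GST-tagged Bcl family fusion proteins plus one bare bead set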
RGS7-Gao reg = modulates binding of RGS7 to human Galphao | P09471 | Multiplexed bead flow cytometry; actives lie on both sides | actives 0.35% (n = 220,000) | binding response (% of control), % at 10 µM; in the data active = binding response below about 49% or above about 150%; inconclusive = no clear call, values can overlap the other calls; inactive = in between;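 also: fluorescent Galphao held in activated GDP-AlF4 state binding bead-coupled RGS7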
Target sequence (P09471 whole entry, looked up): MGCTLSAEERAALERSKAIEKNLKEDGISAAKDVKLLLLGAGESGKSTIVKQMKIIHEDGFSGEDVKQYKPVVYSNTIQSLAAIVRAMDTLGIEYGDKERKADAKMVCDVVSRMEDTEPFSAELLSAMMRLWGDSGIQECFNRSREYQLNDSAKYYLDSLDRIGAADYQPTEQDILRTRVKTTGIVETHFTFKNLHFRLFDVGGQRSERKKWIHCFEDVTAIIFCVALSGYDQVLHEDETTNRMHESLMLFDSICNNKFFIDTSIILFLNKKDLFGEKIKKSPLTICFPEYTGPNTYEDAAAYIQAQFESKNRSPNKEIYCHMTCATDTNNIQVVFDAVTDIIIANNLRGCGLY
RGS16-Gao HTS = modulates binding between human RGS16 and Galphao | bead-based flow cytometry RGS16-Galphao binding, fluorescence; actives lie on both sides | binding response (% of control), % at 10 µM | actives 0.38% (n = 220,000) | AID 1441; call rule not given here;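 also: Galphao activated by GDP with aluminum fluoride before binding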
Target sequence (O15492 whole entry, looked up): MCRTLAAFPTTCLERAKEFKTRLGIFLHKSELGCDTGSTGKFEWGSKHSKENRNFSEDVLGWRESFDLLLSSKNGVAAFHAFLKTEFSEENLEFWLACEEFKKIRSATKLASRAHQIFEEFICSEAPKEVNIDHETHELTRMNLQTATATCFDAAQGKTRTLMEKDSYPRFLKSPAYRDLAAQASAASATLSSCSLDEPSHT
Target sequence (P09471 whole entry, looked up): as the sequence (P09471 whole entry, looked up) above
RGS4-Gao reg = human RGS4-Galphao interaction regulation. Multiplexed bead flow cytometry, RGS4-Galphao binding; actives lie on both sides. binding response (% of control), % at 10 µM. actives 0.33% (n = 220,000). AID 1415; in the data active = binding response below about 49% or above about 150%; inactive = in between;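 also: fluorescent Galphao activated with aluminum fluoride binding bead-coupled RGS4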
Avidin fluor = compound fluoresces at 488/530 nm on avidin beads. compound fluorescence 488/530 nm, flow cytometry; hits give high values. fluorescence (KMESF) at 10 µM. actives 0.38% (n = 220,000). AID 1775; in the data active = fluorescence above about 47
RGS8-Gao = regulators of human RGS8-Galphao interaction. multiplexed bead flow cytometry, RGS8-Galphao binding; actives lie on both sides. P09471. actives 0.34% (n = 220,000). response (percent of control binding), % at 10 µM; in the data active = response below about 60% or above about 140%; inactive = in between;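 also: Galphao activated as the GDP aluminium fluoride complex binding bead-coupled RGS8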
Hits are given with their value; . = inactive; ? = inconclusive; / = no result given; [ ] = dose if it differs, or a comment. The list is not random: actives were taken first. Their share in the collection is about 1.2%.

SMILES	GSH bead fluor	RGS7-Gao reg	RGS16-Gao HTS	RGS4-Gao reg	Avidin fluor	RGS8-Gao
CCCCN1C(=O)c2ccc(C(=O)Nc3c(N)n(CCCC)c(=O)n(C)c3=O)cc2C1=O	271	.	.	.	.	.
O=C(NCCc1ccccc1)c1ccco1	.	.	.	.	.	.
COc1cc(-c2nnc(-c3ccccc3)o2)cc(OC)c1OC	.	/	/	/	/	/
CCCNc1[nH]c(=O)n(C)c(=O)c1N=O	.	.	.	.	69	.
COc1ccc(NC(=O)CSc2ccccn2)cc1OC	.	.	.	.	.	.
O=C1S/C(=C\c2ccc(N3CCOCC3)o2)C(=O)N1Cc1ccc(F)cc1	.	153[activator]	.	165[activator]	.	.
N/C(=N\OC(=O)c1cccs1)c1ccccc1	.	.	.	.	51	.
O=c1[nH]c(CSc2nc3ccccc3o2)nc2c1cnn2-c1ccccc1	255	.	.	.	.	.
O=S(=O)(CCc1ccccc1)/N=C/c1cccs1	.	.	.	.	51	.
Cc1ccc(C(=O)NNC(=O)c2ccc(C)cc2)cc1	.	.	.	.	.	.
O=C(Cn1[nH]c(=O)c2ccccc2c1=O)Nc1ccc2c(c1)CCC2	270	.	.	.	.	.
Cc1nnc(NC2=NCCC2)o1	.	.	.	.	95	.
O=C(Nc1nc(-c2ccccc2)cs1)c1cccc([N+](=O)[O-])c1	.	13	1.7	21	.	12
O=C(Nc1ccccc1F)c1ccc(COc2ccc(Cl)cc2Cl)o1	.	.	.	.	.	.
CCSC1=C(C#N)C2(CCCCC2)C(C#N)C(=O)N1 (stereo not drawn)	.	.	.	.	.	.
O=C(COc1ccccc1)N1CCN(S(=O)(=O)c2ccc(Cl)cc2)CC1	.	.	.	.	.	.
COc1cc2[nH]c(=S)n(C3CC3)c(=O)c2cc1OC	.	?	.	.	.	.
Cc1ccc2ccc(S(=O)(=O)n3nc(C)cc3C)cc2c1	.	.	.	.	54	.
Cc1[nH]nc2c1C(C(C)c1ccccc1)C(C#N)=C(N)O2 (stereo not drawn)	.	.	.	.	.	.
CS(=O)(=O)c1cnc(-c2cccnc2)nc1N	.	.	.	.	.	.
O=C(COC(=O)CCc1nc2ccccc2c(=O)[nH]1)Nc1ccc(Cl)cn1	/	?	.	.	49	.
O=C(COC(=O)c1ccncc1)c1ccc(Cl)c(Cl)c1	.	.	.	.	.	.
Nc1nc2ncc(-c3ccsc3)c(N)n2n1	.	.	.	.	.	.
Cc1ccc(NC(CC(=O)c2ccccc2)C(=O)O)cc1Cl (stereo not drawn)	/	?	.	.	.	.
Cc1cc(C)n2nc(C(=O)OCCOc3cccc(Br)c3)nc2n1	253	.	.	.	.	.
SMILES	GSH bead fluor	RGS7-Gao reg	RGS16-Gao HTS	RGS4-Gao reg	Avidin fluor	RGS8-Gao
O=C(O)CCn1nnc2ccccc21	/	?	.	.	.	.
NS(=O)(=O)c1ccc(NC(=S)NCc2ccc(Cl)cc2)cc1	.	.	.	.	.	.
CC1C(=O)CCC1(C(=O)O)c1ccccc1 (stereo not drawn)	.	.	.	.	49	.
CCN(C(=O)CSc1nnnn1-c1cc(C)ccc1OC)C1CCS(=O)(=O)C1 (stereo not drawn)	267	.	.	.	.	.
CCCC1Cc2c(sc(N)c2C#N)CO1 (stereo not drawn)	.	?	.	.	.	.
Cc1ccccc1NC(=O)C(Cl)=C(Cl)Cl	.	?	.	.	.	.
CCOC(=O)c1c(C)[nH]c(C(=O)Cn2nnc(-c3ccccc3)n2)c1C	265	.	.	.	.	.
COCCSc1ccccc1C(=O)N1CCCC(C)C1 (stereo not drawn)	.	?	.	.	.	.
COc1cc(C(=O)N2CCN(C(=O)CC(C)C)CC2)cc(OC)c1OC	.	.	.	.	120	.
COc1cc2[nH]c(=O)n(CCCCCC(=O)NCCc3c[nH]c4ccccc34)c(=O)c2cc1OC	.	.	.	.	49	.
Nc1nc(-c2ccc3c(c2)CCCC3)cs1	263	.	.	.	.	.
CCOc1c(O)ccc(C2NC(=O)NC(C)=C2C(=O)OC)c1[N+](=O)[O-] (stereo not drawn)	.	.	.	.	.	.
N#Cc1ccc(Cl)cc1NC(=O)COC(=O)c1ccc2c(c1)OCCO2	.	.	.	.	66	.
O=C(CSc1nnc(COc2cccc3cccnc23)o1)N1CCN(C(=O)c2ccco2)CC1	136	.	.	.	.	.
CC(NC(=O)c1ccc2c(c1)OCCO2)c1ccc(S(N)(=O)=O)cc1 (stereo not drawn)	.	.	.	.	.	.
CCOC(=O)c1cc(-c2ccc(OC)cc2)nc2c1c(C)nn2CCC#N	.	.	.	.	56	.
COc1ccc(/C=C(/NC(=O)c2ccccc2)C(=O)NC2CCS(=O)(=O)C2)cc1 (stereo not drawn)	.	.	.	.	.	.
Cc1ccc(-c2nc3ccccc3c(=O)n2NC(=O)COc2ccccc2)cc1	231	.	.	.	.	.
N#Cc1cccc(NC(=O)CC2CCCCC2)c1	260	.	.	.	.	.
CCOc1ccc(/C=C/C(=O)CCC(=O)O)cc1	.	.	.	.	.	.
Clc1ccccc1Nc1c2c(nc3ncnn13)CCC2	.	.	.	.	.	.
CC1=NN(C(=O)CSCc2ccccc2)C(O)(c2ccc(F)cc2)C1 (stereo not drawn)	.	?	.	.	.	.
Cc1ccc(C)c(/C(O)=C2\C(=O)C(=O)N(Cc3cccnc3)C2c2cccnc2)c1 (stereo not drawn)	.	.	.	.	49	.
COc1cc(C(=O)NNC(=O)Nc2ccc([N+](=O)[O-])cc2)cc(OC)c1OC	.	.	.	.	.	.
CC(C)(C)c1ccc(C(=O)CC(=O)c2cc(Cl)ccc2O)cc1	245	.	.	.	.	.
SMILES	GSH bead fluor	RGS7-Gao reg	RGS16-Gao HTS	RGS4-Gao reg	Avidin fluor	RGS8-Gao
CCOC(=O)C(NC(C)=O)(Nc1cccc(F)c1)C(F)(F)F (stereo not drawn)	.	.	.	.	.	.
CCCCn1c(SCC(=O)c2cc(OC)ccc2OC)nc2cc(S(N)(=O)=O)ccc21	260	.	.	.	.	.
CC(=O)Nc1ccc(S(=O)(=O)N2CCSC2c2ccc(Cl)cc2)cc1 (stereo not drawn)	265	.	.	.	.	.
Cc1ccc(Cl)cc1NC(=O)COC(=O)C1CC1	.	.	.	.	.	.
O=C(Cn1cnc2ccccc21)OCC(=O)N1CCCc2ccccc21	253	.	.	.	.	.
CS(=O)(=O)N1CCN(c2ccccc2F)CC1	.	.	.	.	.	.
